Laboratory results published in the supplement of paper PMC12340641.
± gives the standard deviation of the averaged measurements.

Legend:
[1] = molecular target: IKZF1 (dCK*-IKZF1 fusion in HEK293FT) (UniProt Q13422); assay: inhibition of IKZF1 HTRF signal (DMSO = 0%, pomalidomide 10 uM = 100%); higher = lower IKZF1 protein level; details: compound concentration: 5 uM, overnight (~20 h)
In short: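 After overnight treatment at 37 °C with 5 μM compound in single wells, HEK293FT cells (2000/well, 384-well) stably expressing an IKZF1 fusion were lysed for 30 min at room temperature. A commercial HTRF total-IKZF1 antibody kit was incubated with the lysate overnight, and the time-resolved FRET ratio at 665/620 nm was corrected for background. Data are given as percent inhibition of IKZF1 signal relative, on each plate, to vehicle and a reference degrader, set at 0% and 100% respectively.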

HEK293FT dCK*-only = assay: relative growth in counter assay (no AraC = 100%, AraC + DMSO = 0%); higher = more growth rescue independent of IKZF1; details: compound concentration: 5 uM; AraC concentration: 0.3 uM; overnight pretreatment + 4 days AraC
In short: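 Counter assay in HEK293FT cells expressing dCK* alone (300/well, 384-well). Cells received 5 μM compound 2 h after seeding, then after overnight at 37 °C a nucleoside suicide substrate at 0.3 μM plus medium for 4 days. On day 5, Hoechst 33342-stained nuclei were counted by imaging. Relative growth was normalised per plate to wells without suicide substrate (100%) and substrate plus vehicle (0%).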

HEK293FT dCK*-IKZF1 = assay: relative growth recovery (pomalidomide 10 uM = 100%, DMSO = 0%); higher = more growth rescue (IKZF1 fusion degradation); details: compound concentration: 5 uM; AraC concentration: 0.3 uM; overnight pretreatment + 4 days AraC
In short: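 HEK293FT cells stably expressing a dCK*-IKZF1 fusion (300/well, 384-well) received 5 μM compound 2 h after seeding. After overnight at 37 °C they received a nucleoside suicide substrate at 0.3 μM plus medium for 4 days. On day 5, Hoechst 33342-stained nuclei were counted by whole-well imaging. Growth recovery was normalised per plate to a reference degrader (100%) and vehicle (0%); values are means of duplicates run on different days.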

Sequence of IKZF1 (dCK*-IKZF1 fusion in HEK293FT) (Q13422 whole entry, looked up, the tested form may be a part): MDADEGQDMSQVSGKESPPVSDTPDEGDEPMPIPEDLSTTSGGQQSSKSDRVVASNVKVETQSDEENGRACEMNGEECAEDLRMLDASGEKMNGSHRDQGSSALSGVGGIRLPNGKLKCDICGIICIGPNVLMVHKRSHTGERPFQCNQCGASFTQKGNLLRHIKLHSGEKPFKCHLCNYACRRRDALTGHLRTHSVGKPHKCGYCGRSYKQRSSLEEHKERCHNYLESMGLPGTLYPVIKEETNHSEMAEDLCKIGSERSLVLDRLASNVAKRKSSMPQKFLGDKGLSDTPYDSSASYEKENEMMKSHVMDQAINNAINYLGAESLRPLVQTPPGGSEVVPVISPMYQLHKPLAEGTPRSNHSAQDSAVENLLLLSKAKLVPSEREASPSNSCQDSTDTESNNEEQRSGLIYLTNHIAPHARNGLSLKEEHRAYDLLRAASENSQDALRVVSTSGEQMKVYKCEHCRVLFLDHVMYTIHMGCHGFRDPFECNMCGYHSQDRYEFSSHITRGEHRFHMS

Structure (SMILES) | inhibition of IKZF1 HTRF signal [1] | relative growth in counter assay (HEK293FT dCK*-only) | relative growth recovery (HEK293FT dCK*-IKZF1)
ClC(C=C3)=C(Cl)C=[C@@]3[C@H]2C1=CC=CC=C1[C@H](NC)C2 [indatraline] | 28.4% | 0.14% | -3.33%
CC[C@H]1C2CC3[C@@H]4N(C)c5ccccc5[C@]45C[C@@H](C2C5O)N3[C@@H]1O (some centres undefined) | -0.05% | 5.04% | 1.42%
CC(Cc1ccccc1)NCCC(c1ccccc1)c1ccccc1 (centres undefined) [prenylamine] | -23.8% | 9.26% | -0.73%
COc1cc2cc(c1Cl)N(C)C(=O)C[C@H](OC(=O)C(C)C)[C@]1(C)O[C@H]1[C@H](C)[C@@H]1C[C@@](O)(NC(=O)O1)[C@H](OC)/C=C/C=C(\C)C2 [Ansamitocin P-3] | -18.7% | -34.3% | -12.4%
CC(C)[C@]12O[C@H]1[C@@H]1O[C@]13[C@]1(O[C@H]1C[C@H]1C4=C(CC[C@@]13C)C(=O)OC4)[C@@H]2O [Triptolide] | 29.6% | -34% | -12.8%
Cc1cc(O)c2c(=O)c3c(O)cc(O)c4c5c(O)cc(O)c6c(=O)c7c(O)cc(C)c8c1c2c(c34)c(c78)c65 [Hypericin] | 13.4% | -9.3% | -3.8%
CC[C@H]1CN2CCc3cc(OC)c(OC)cc3C2C[C@@H]1CC1NCCc2cc(OC)c(OC)cc21 (some centres undefined) | 38.3% | -34.9% | -12.4%
O=C1/C(=C/c2ccccc2)C[C@@]2(O)C3Cc4ccc(O)c5c4[C@@]2(CCN3CC2CC2)[C@H]1O5 | 27.9% | -34.5% | -12.6%
COc1cc([C@@H]2c3cc4c(cc3[C@H](O)[C@H]3COC(=O)[C@H]23)OCO4)cc(OC)c1OC | 50% | -33.7% | -11.7%
Fc1ccc(C(OCCN2CCN(CCCc3ccccc3)CC2)c2ccc(F)cc2)cc1 [vanoxerine] | -25.6% | -32.4% | -10.5%
N#Cc1cn([C@@H]2O[C@H](CO)[C@@H](O)[C@H]2O)c2ncnc(N)c12 [toyocamycin] | 44.4% | -34.2% | -12.9%
CCCCCCC[n+]1ccc(-c2cc[n+](CCCCCCC)cc2)cc1 | -27.9% | -12.3% | -3.88%
COc1ccc2c(c1)/C(=C/c1cnc[nH]1)C(=O)N2 | -35.9% | -21.6% | -7.43%
CO[C@H]1C[C@H](O[C@H]2CC[C@@]3(C)[C@H](CC[C@@H]4[C@@H]3CC[C@]3(C)[C@@H](C5=CC(=O)OC5)[C@@H](OC(C)=O)C[C@]43O)C2)O[C@@H](C)[C@@H]1O [Oleandrin] | 45.9% | -35% | -12.7%
CC(=O)OC[C@]12CCC(C)=C[C@H]1O[C@@H]1[C@H](O)[C@@H](OC(C)=O)[C@@]2(C)[C@@]12CO2 [Diacetoxyscirpenol] | 93.3% | -34.2% | -12.7%
O=C(N/N=C/c1ccc([N+](=O)[O-])o1)c1cc([N+](=O)[O-])cc([N+](=O)[O-])c1O | 2.89% | -3.38% | -2.9%
C[C@]12CCC3C(CC[C@]4(O)C[C@@H](O)CC[C@]34C=O)[C@@]1(O)CCC2C1=CC(=O)OC1 (some centres undefined) [Strophantidin] | 74.7% | -32.9% | -11.4%
N#Cc1nn(-c2c(Cl)cc(C(F)(F)F)cc2Cl)c(N)c1S(=O)C(F)(F)F (centres undefined) | -50.9% | 7.45% | -1.52%
O=c1[nH]c2ccccc2n1C1CCN(CCCC(c2ccc(F)cc2)c2ccc(F)cc2)CC1 [Pimozide] | -27.8% | -9.38% | -1.04%
O=C(Nc1ccc(Br)cc1)c1cc(Br)cc(Br)c1O [tribomsalan] | 13.9% | -2.64% | -2.67%

Structure (SMILES) | inhibition of IKZF1 HTRF signal [1] | relative growth in counter assay (HEK293FT dCK*-only) | relative growth recovery (HEK293FT dCK*-IKZF1)
N=C(Nc1ccccc1)Nc1ccccc1 [diphenylguanidine] | -55.9% | -6.47% | -1.17%
C[C@]12CC[C@H](O)C[C@H]1CC[C@@H]1[C@@H]2CC[C@]2(C)[C@@H](C3=CC(=O)OC3)CC[C@]12O [digitoxigenin] | 40.7% | -34.6% | -12.2%
Clc1ccc(C(OCCN2CCCCC2)c2ccccc2)cc1 (centres undefined) | -26.4% | -4.94% | -0.525%
C=C1[C@@H](C)[C@H]2[C@H](Cc3ccccc3)NC(=O)[C@]23OC(=O)/C=C/[C@H](O)CCC[C@@H](C)C/C=C/[C@H]3[C@@H]1O [Cytochalasin B] | 32.2% | -30.2% | -8.39%
C[C@H]1CCC/C=C/C2C[C@H](O)C[C@H]2[C@H](O)/C=C/C(=O)O1 (some centres undefined) [brefeldin-a] | 2.49% | -32.6% | -10%
CC[C@@]1(C2O[C@@H](C3O[C@@](O)(CO)[C@H](C)C[C@@H]3C)C[C@@H]2C)CC[C@H]([C@]2(C)CC[C@]3(C[C@H](O)[C@@H](C)[C@@H]([C@@H](C)[C@@H](OC)[C@H](C)C(=O)O)O3)O2)O1 (some centres undefined) | 9.03% | -4.55% | -0.68%
Clc1ccccc1C(c1ccccc1)(c1ccccc1)n1cccn1 | -25.1% | 1.96% | -1.69%
CC[C@@]1(O)C(=O)OCc2c1cc1n(c2=O)Cc2cc3ccccc3nc2-1 [camptothecin] | -10.9% | -34.5% | -12.9%
CCCCCCCCCCCCCCCC[n+]1ccccc1 | -19.4% | -34.4% | -13%
C[C@H]1O[C@@H](O[C@H]2[C@@H](O)C[C@H](O[C@H]3[C@@H](O)C[C@H](O[C@H]4CC[C@@]5(C)[C@H](CC[C@@H]6[C@@H]5C[C@@H](O)[C@]5(C)C(c7coc(O)c7)CC[C@]65O)C4)O[C@@H]3C)O[C@@H]2C)C[C@H](O)[C@@H]1O (some centres undefined) [Digoxin] | 84.1% | -34.1% | -12.6%
COC[C@H]1OC(=O)c2coc3c2[C@@]1(C)C1=C(C3=O)[C@@H]2CCC(=O)[C@@]2(C)C[C@H]1OC(C)=O [Wortmannin] | 1.66% | 0.96% | 1.92%
CO[C@@]12C(=COC(N)=O)c3c(O)c(N)c(C)c(O)c3N1C[C@@H]1N[C@@H]12 [Mitomycin C] | 15.8% | -25.9% | -6.43%
C[C@]12CC[C@H](O)C[C@H]1CC[C@@H]1[C@@H]2C[C@@H](O)[C@]2(C)[C@@H](C3=CC(=O)OC3)CC[C@]12O [Digoxigenin] | 22.7% | -33.8% | -10.9%
OC1=[C@]([C@]2=C(O)C(C(C=O)=C(O)C(O)=C3C(C)C)=C3C=C2C)C(C)=CC4=C1C(C=O)=C(O)C(O)=C4C(C)C [gossypol] | -16.2% | -34.8% | -11.7%
CC[C@@H](C(N)=O)N1CCCC1=O | 17.7% | 2.24% | 0.38%
CN(C)C(=S)SSC(=S)N(C)C | -13.8% | -35.1% | -12.7%
Cc1cc(C(C#N)c2ccc(Cl)cc2)c(Cl)cc1NC(=O)c1cc(I)cc(I)c1O (centres undefined) | -5.04% | -3.81% | -0.555%
Clc1ccc(N2CCN(Cc3c[nH]c4ncccc34)CC2)cc1 | -41.5% | 6.88% | 2.15%
O=[N+]([O-])c1cc(O)c(O)c([N+](=O)[O-])c1 | -33.8% | 2.01% | 0.23%
Fc1ccc(C(OCCN2CCN(C/C=C/c3ccccc3)CC2)c2ccc(F)cc2)cc1 | -25.2% | 4.29% | 8.18%

Structure (SMILES) | inhibition of IKZF1 HTRF signal [1] | relative growth in counter assay (HEK293FT dCK*-only) | relative growth recovery (HEK293FT dCK*-IKZF1)
C[C@@H]1C[C@@H]([C@H](O)CC2CC(=O)NC(=O)C2)C(=O)[C@@H](C)C1 | 79.8% | -33.1% | -12%
O=c1[nH]c2ccccc2n1C1CCN(CCCC(c2ccc(F)cc2)c2ccc(F)cc2)CC1 | -18.9% | 3.23% | 5.47%
O=c1c2ccccc2[se]n1-c1ccccc1 | -37.8% | -8.59% | -0.075%
COC(=O)[C@@]12OC[C@]34[C@H]([C@@H](O)[C@@H]1O)[C@@]1(C)CC(=O)C(O)=C(C)[C@@H]1C[C@H]3OC(=O)[C@H](OC(=O)/C=C(\C)C(C)C)[C@@H]24 [Bruceantin] | 43.7% | -34.9% | -12.3%
COc1cc([C@@H]2c3cc4c(cc3[C@H](O)[C@H]3COC(=O)C23)OCO4)cc(OC)c1OC (some centres undefined) [Podofilox] | 49.2% | -34% | -12.1%
O=[N+]([O-])c1ccc(Cl)c([N+](=O)[O-])c1 [2,4-dinitrochlorobenzene] | 7.2% | -34.1% | -12.8%
c1ccc2c(c1)Sc1ccccc1N2CC1CN2CCC1CC2 (centres undefined) [levomequitazine] | 10.6% | -5.25% | 0.35%
c1ccc(CCCN2CCN(CCOC(c3ccccc3)c3ccccc3)CC2)cc1 | -28.8% | -4.09% | 3.4%
O=c1n(Cl)c(=O)n(Cl)c(=O)n1Cl | -9.26% | -2.72% | -1.44%
COc1cc2c(c(OC)c1OC)-c1ccc(OC)c(=O)cc1[C@@H](NC(C)=O)CC2 [Colchicine] | 17.9 ± 34% | -33.57 ± 0.13% | -12.2 ± 0.36%
CC(C)C[C@H](NC(=O)[C@@H](O)[C@H](N)Cc1ccccc1)C(=O)NCCOCCOCCOCC(=O)O[C@H]1CC[C@H]2[C@@H]3CC[C@H]4CC(=O)CC[C@]4(C)[C@H]3CC[C@]12C.O=C(O)C(F)(F)F [PROTAC AR Degrader-4 (TFA)] | 16.9% | 12.3% | 8.26%
Oc1c(I)cc(I)cc1I | 11% | 4.58% | 2.79%
C(=C\c1ccccc1)/CN1CCN(CCOC(c2ccccc2)c2ccccc2)CC1 | -32.9% | -4.14% | 0.86%
CCCCCCCCCCC(=O)O[C@H]1CC[C@H]2[C@@H]3CCC4=CC(=O)CC[C@]4(C)[C@H]3CC[C@]12C [Testosterone (undecanoate)] | -31.5% | 4.31% | -0.23%
O=C(CCCN1CCC(n2c(=O)[nH]c3ccccc32)CC1)c1ccc(F)cc1 [benperidol] | -18.1% | 4.87% | 1.78%
c1ccc2c(c1)sc1ccccc12 | -33.1% | -4.73% | 1.72%
CCCCC1(C2CCCC2)Cc2cc(OCCCC(=O)O)c(Cl)c(Cl)c2C1=O (centres undefined) | -38.8% | 2.86% | 0.8%
CC[C@@H](C(=O)O)C1CC[C@H](C)C([C@@H](C)[C@H](O)[C@H](C)C(=O)[C@H](CC)C2O[C@]3(C=C[C@@H](O)[C@]4(CC[C@@](C)(C5CC[C@](O)(CC)[C@H](C)O5)O4)O3)[C@H](C)C[C@@H]2C)O1 (some centres undefined) [Salinomycin (Procoxacin)] | -5.47% | -10.3% | -1.1%
